Assay results reported in ChEMBL document CHEMBL1961873, “Compounds: GSK PKIS; Assays: Nanosyn kinase panel” (2012).

What was measured:
[1] = biological target: Mitogen-activated protein kinase 3 (Homo sapiens) (UniProt P27361); settings: at 1 µM;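 also: values are mean percent inhibition of MAPK3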
[2] = biological target: SRSF protein kinase 3 (Homo sapiens) (UniProt Q9UPE1); settings: at 0.1 µM
[3] = biological target: SRSF protein kinase 3 (Homo sapiens) (UniProt Q9UPE1); settings: at 1 µM
[4] = biological target: Mitogen-activated protein kinase 14 (Homo sapiens) (UniProt Q16539); settings: at 0.1 µM
Sequence of Mitogen-activated protein kinase 14 (Homo sapiens) (Q16539 whole entry): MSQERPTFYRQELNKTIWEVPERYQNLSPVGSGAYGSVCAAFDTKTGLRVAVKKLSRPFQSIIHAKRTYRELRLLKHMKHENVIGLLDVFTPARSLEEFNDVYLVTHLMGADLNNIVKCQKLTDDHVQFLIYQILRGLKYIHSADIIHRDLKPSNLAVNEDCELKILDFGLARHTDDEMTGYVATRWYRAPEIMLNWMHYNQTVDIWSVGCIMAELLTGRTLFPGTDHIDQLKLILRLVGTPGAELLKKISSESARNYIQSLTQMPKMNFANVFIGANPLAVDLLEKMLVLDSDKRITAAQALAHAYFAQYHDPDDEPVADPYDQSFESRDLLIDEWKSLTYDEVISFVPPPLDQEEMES

[5] = biological target: Mitogen-activated protein kinase 14 (Homo sapiens) (UniProt Q16539); settings: at 1 µM
[6] = biological target: Mitogen-activated protein kinase 11 (Homo sapiens) (UniProt Q15759); settings: at 0.1 µM
Sequence of Mitogen-activated protein kinase 11 (Homo sapiens) (Q15759 whole entry): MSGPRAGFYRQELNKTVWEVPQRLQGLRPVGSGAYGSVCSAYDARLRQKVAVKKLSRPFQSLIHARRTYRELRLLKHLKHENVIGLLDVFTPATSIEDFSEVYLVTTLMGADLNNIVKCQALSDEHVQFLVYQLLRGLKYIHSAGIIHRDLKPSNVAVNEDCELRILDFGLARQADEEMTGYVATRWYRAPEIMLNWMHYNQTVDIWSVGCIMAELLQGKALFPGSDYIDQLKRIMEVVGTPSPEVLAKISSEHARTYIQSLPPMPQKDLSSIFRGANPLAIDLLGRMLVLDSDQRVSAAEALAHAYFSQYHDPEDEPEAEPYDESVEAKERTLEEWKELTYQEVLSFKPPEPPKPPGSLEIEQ

[7] = biological target: Mitogen-activated protein kinase 11 (Homo sapiens) (UniProt Q15759); settings: at 1 µM
[8] = biological target: T1, Mitogen-activated protein kinase 13 (Homo sapiens) (UniProt O15264); settings: at 0.1 µM
T1 sequence (whole entry): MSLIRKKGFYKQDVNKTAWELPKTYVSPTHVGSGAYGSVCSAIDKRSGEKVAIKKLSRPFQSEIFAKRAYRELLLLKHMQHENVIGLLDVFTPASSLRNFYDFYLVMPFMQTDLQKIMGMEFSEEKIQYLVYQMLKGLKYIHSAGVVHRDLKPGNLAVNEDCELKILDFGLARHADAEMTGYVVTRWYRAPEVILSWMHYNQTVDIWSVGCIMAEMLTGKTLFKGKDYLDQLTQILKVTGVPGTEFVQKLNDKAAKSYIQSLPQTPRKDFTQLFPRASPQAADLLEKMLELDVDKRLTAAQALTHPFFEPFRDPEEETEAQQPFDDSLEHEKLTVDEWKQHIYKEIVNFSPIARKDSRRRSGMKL

[9] = biological target: T1, Mitogen-activated protein kinase 13 (Homo sapiens); settings: at 1 µM
[10] = biological target: T2, Mitogen-activated protein kinase 12 (Homo sapiens) (UniProt P53778); settings: at 0.1 µM
T2 sequence (whole entry): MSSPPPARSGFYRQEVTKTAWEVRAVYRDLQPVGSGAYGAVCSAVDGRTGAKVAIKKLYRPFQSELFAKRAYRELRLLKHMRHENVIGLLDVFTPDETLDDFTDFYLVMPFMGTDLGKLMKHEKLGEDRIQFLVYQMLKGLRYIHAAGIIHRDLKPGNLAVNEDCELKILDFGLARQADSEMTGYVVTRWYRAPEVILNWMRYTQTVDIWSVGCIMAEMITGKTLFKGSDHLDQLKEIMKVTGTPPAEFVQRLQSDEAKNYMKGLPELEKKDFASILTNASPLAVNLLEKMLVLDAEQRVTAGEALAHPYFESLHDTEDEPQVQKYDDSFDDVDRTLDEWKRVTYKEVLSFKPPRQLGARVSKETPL

[11] = biological target: T2, Mitogen-activated protein kinase 12 (Homo sapiens); settings: at 1 µM
[12] = biological target: SRSF protein kinase 1 (Homo sapiens) (UniProt Q96SB4); settings: at 0.1 µM
Sequence of SRSF protein kinase 1 (Homo sapiens) (Q96SB4 whole entry, canonical isoform): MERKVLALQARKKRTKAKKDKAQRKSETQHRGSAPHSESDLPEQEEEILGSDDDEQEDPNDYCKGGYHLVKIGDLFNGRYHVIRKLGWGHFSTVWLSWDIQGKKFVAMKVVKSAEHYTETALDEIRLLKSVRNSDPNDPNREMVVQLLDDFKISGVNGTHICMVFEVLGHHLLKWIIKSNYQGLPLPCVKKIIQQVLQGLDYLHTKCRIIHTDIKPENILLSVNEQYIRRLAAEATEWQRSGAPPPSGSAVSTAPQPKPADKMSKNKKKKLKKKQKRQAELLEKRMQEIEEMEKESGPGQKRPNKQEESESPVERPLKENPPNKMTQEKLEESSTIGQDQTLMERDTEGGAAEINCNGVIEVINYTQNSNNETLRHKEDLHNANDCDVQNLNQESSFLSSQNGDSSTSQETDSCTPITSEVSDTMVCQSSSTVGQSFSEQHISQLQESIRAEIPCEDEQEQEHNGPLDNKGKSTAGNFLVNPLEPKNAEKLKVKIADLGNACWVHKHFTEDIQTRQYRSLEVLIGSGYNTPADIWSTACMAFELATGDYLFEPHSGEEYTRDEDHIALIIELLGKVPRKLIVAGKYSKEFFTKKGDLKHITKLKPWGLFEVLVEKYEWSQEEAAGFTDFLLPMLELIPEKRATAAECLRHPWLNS

[13] = biological target: SRSF protein kinase 1 (Homo sapiens) (UniProt Q96SB4); settings: at 1 µM
[14] = biological target: Phosphatidylinositol 4,5-bisphosphate 3-kinase catalytic subunit alpha isoform (Homo sapiens) (UniProt P42336); settings: at 0.1 µM
Sequence of Phosphatidylinositol 4,5-bisphosphate 3-kinase catalytic subunit alpha isoform (Homo sapiens) (P42336 whole entry, canonical isoform): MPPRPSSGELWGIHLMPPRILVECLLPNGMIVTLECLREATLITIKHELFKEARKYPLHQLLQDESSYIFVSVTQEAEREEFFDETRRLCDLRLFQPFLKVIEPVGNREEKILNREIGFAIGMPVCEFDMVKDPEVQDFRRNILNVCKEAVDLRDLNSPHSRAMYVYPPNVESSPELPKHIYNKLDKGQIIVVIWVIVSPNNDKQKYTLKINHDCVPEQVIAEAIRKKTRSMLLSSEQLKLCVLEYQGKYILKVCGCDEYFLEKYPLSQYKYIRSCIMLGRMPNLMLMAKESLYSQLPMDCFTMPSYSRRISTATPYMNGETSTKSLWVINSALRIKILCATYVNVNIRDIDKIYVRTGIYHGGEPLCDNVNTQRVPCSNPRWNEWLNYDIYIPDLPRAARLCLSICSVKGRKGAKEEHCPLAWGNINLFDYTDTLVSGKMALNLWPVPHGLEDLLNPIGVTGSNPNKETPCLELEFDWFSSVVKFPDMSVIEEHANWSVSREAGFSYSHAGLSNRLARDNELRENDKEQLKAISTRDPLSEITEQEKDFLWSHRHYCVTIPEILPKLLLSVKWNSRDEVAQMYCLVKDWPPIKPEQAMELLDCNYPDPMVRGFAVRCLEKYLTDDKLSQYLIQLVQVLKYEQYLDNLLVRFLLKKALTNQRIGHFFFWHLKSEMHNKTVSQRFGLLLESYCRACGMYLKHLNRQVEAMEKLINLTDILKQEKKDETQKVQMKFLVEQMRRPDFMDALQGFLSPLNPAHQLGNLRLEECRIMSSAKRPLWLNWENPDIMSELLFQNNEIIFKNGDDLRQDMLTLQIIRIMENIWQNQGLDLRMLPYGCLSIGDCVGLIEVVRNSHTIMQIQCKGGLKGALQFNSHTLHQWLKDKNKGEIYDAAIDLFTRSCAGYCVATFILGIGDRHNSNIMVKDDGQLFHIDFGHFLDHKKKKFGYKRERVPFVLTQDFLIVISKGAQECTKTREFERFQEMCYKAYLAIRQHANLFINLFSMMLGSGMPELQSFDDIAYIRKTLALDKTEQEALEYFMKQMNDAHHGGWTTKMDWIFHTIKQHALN

[15] = biological target: Phosphatidylinositol 4,5-bisphosphate 3-kinase catalytic subunit alpha isoform (Homo sapiens) (UniProt P42336); settings: at 1 µM
[16] = biological target: T3, Phosphatidylinositol 4,5-bisphosphate 3-kinase catalytic subunit delta isoform (Homo sapiens) (UniProt O00329); settings: at 0.1 µM
T3 sequence (whole entry): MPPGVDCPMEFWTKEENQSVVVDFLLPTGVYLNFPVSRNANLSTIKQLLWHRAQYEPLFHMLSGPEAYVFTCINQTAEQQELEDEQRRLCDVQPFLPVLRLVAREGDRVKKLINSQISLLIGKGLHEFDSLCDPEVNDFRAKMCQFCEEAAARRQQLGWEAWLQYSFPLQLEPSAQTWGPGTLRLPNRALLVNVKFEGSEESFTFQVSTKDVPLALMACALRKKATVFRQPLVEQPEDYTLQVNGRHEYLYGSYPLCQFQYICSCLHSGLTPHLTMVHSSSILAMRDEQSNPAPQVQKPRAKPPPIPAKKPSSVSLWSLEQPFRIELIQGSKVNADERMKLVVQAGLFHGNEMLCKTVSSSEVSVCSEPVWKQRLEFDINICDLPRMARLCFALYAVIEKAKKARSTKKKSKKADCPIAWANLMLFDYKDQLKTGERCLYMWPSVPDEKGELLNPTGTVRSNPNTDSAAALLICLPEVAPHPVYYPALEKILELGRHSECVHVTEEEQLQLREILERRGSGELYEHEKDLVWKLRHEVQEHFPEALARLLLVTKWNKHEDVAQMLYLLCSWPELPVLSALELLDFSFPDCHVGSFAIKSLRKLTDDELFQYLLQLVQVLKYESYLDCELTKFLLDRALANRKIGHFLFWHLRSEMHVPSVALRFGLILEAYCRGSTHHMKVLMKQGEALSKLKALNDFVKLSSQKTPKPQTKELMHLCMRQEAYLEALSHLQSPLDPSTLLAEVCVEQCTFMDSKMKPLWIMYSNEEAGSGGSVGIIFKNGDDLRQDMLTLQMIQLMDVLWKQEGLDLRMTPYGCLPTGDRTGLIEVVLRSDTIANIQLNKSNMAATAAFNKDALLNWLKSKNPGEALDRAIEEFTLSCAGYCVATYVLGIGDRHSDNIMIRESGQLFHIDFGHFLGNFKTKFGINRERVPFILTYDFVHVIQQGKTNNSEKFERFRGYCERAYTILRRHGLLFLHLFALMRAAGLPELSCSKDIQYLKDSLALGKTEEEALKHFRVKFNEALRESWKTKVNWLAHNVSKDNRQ

[17] = biological target: T3, Phosphatidylinositol 4,5-bisphosphate 3-kinase catalytic subunit delta isoform (Homo sapiens); settings: at 1 µM
[18] = biological target: Phosphatidylinositol 4-kinase beta (Homo sapiens) (UniProt Q9UBF8); settings: at 0.1 µM
Sequence of Phosphatidylinositol 4-kinase beta (Homo sapiens) (Q9UBF8 2-816 limits assumed): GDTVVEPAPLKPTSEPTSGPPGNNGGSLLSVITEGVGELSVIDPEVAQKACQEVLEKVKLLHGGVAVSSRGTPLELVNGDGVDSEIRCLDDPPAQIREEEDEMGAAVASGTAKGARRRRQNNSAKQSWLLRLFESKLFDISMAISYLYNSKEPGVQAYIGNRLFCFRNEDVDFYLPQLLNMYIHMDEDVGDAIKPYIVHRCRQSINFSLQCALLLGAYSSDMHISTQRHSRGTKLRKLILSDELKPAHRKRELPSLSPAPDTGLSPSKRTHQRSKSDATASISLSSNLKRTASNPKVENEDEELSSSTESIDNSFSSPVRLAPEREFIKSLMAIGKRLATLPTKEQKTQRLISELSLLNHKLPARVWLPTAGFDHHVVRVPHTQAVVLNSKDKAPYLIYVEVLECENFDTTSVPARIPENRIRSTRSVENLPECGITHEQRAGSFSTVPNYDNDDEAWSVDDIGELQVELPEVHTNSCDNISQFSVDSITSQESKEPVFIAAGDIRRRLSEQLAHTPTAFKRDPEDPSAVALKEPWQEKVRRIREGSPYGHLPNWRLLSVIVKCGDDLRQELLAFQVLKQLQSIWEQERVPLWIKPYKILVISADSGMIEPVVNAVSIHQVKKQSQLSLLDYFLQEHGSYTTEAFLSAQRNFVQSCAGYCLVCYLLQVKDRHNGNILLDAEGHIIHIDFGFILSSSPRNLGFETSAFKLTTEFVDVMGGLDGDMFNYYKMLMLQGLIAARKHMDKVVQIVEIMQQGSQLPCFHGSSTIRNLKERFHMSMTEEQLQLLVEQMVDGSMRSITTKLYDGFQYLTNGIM

[19] = biological target: Phosphatidylinositol 4-kinase beta (Homo sapiens) (UniProt Q9UBF8); settings: at 1 µM
[20] = biological target: Sphingosine kinase 1 (Homo sapiens) (UniProt Q9NYA1); settings: at 0.1 µM;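 also: mean percent inhibition of SPHK1 activity, measured within the GSK PKIS screening panel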
Sequence of Sphingosine kinase 1 (Homo sapiens) (Q9NYA1 whole entry): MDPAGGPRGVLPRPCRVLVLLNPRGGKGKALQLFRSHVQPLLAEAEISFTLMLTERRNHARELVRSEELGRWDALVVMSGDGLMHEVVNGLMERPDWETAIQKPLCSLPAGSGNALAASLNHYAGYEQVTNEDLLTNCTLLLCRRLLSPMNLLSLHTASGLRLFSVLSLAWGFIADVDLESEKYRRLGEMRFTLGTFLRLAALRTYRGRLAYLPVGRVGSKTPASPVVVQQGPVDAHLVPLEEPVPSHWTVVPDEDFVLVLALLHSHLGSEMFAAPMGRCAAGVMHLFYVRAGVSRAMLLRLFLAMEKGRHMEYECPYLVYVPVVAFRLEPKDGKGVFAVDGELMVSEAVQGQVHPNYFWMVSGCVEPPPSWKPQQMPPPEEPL

Sequence of Mitogen-activated protein kinase 3 (Homo sapiens) (P27361 whole entry): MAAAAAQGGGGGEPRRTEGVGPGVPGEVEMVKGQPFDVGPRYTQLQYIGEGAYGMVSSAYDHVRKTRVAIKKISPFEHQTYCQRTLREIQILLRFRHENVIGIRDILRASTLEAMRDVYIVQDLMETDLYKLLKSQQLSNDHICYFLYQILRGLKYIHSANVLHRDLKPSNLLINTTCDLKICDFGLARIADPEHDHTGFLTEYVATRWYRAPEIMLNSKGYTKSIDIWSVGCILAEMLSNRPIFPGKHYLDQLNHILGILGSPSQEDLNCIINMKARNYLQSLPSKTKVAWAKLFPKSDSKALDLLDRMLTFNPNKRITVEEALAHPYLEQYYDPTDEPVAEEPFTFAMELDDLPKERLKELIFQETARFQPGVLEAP
Sequence of SRSF protein kinase 3 (Homo sapiens) (Q9UPE1 whole entry): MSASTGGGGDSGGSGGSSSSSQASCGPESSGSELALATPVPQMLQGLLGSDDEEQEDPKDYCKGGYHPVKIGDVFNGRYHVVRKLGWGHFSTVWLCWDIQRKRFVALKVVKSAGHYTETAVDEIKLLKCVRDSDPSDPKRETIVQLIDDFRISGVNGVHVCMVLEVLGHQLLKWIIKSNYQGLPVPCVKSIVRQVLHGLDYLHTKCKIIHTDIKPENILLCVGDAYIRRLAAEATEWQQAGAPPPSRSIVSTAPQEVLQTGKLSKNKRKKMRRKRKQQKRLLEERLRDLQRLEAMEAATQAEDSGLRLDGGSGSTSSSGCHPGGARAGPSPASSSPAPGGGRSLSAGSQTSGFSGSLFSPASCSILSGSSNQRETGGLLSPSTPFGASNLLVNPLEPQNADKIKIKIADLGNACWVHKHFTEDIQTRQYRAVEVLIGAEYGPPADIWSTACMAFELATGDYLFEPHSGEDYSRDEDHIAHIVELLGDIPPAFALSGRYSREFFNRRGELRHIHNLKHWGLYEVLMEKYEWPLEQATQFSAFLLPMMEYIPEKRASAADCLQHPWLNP

SMILES	inhibition [1] [%]	inhibition [2] [%]	inhibition [3] [%]	inhibition [4] [%]	inhibition [5] [%]	inhibition [6] [%]	inhibition [7] [%]	inhibition [8] [%]	inhibition [9] [%]	inhibition [10] [%]	inhibition [11] [%]	inhibition [12] [%]	inhibition [13] [%]	inhibition [14] [%]	inhibition [15] [%]	inhibition [16] [%]	inhibition [17] [%]	inhibition [18] [%]	inhibition [19] [%]	inhibition [20] [%]
COc1cc(Nc2ncc3c(C)nc(-c4cccc(Oc5ccccc5)c4)n3n2)cc(OC)c1OC	5.07	0.17	1.56	0.66	4.12	0.51	4.42	0.98	2.5	0.18	0.85	-2.01	-3.6	0.78	1.96	0.25	2.99	2.58	2.46	-1.6
Fc1ccc(-c2c(-c3ccncc3)nc3n2CCS3)cc1	2.25	-1.16	1.49	1.13	10.9	1.9	0.65	3.54	2.65	3.9	2.27	-0.47	-2.14	2.88	4.64	2.37	3.22	-2.06	1.12	3.13
CN1CCN(CCCNc2nc3ccc(Oc4ccc(NC(=O)Nc5cc(C(F)(F)F)ccc5F)cc4)cc3[nH]2)CC1	0.83	2.09	4.1	8.14	51.8	5.1	22.1	0.46	1.31	-0.38	1.58	-1.48	-3.44	2.13	0.9	1.3	7.49	1.45	-2.72	-1.28
O=C(Nc1n[nH]c2nc(-c3ccco3)ccc12)C1CC1	1.35	0.39	4.26	1.96	5.5	1.81	1.59	1.26	1.37	5.77	0.97	-1.07	-1.33	-1.36	0.99	-0.99	1.03	3.38	1.68	-0.31
CS(=O)(=O)CCNCc1cc(-c2cc3c(Nc4ccc(OCc5cccc(F)c5)c(Cl)c4)ncnc3s2)cs1	4.92	0.81	-0.39	7.29	8.32	1.8	3.36	5.45	6.67	4.58	6	-3.5	-2.78	4.7	5.78	0.67	7.33	-1.24	3.94	1.57
Fc1ccc(-c2ncn(CCCN3CCOCC3)c2-c2ccncc2)cc1	1.77	-0.25	-0.76	7.39	48	3.21	8.94	0.12	-0.39	0.95	0.4	0.27	-5.35	-0.43	0.51	1.59	2.95	-1.68	-0.65	1.13
O=C(Nc1n[nH]c2cc(-c3cc(F)ccc3F)ccc12)C1CC1	0.63	-2.33	-2.21	1.76	8.79	3.95	7.57	-0.68	4.17	0.34	2.66	-2.08	-4.65	1.92	3.65	2.22	4.33	-2.33	3.14	0.01
COc1ccc(-c2ccc3c(NC(=O)C4CC4)n[nH]c3n2)cc1	4.66	-1.22	1.44	1.32	5.28	2.79	8.84	-0.41	0.43	1.27	0.89	-0.87	1.03	1.49	0.27	-0.49	-0.82	-2.64	-0.19	0.68
COC(=O)Nc1nc2ccc(Sc3ccc(NC(=O)Nc4cc(C(F)(F)F)ccc4F)cc3)cc2[nH]1	1.55	0.07	8.97	5.88	39.3	3.62	34.3	1.98	2.44	0.78	2.22	-1.15	-0.09	-1.35	8.27	0.7	10.2	1.21	-4.04	0.39
COc1ccc(C2=C(N3CCc4ccccc43)C(=O)NC2=O)cc1	5.25	0.52	1.43	3.41	12.2	4.81	8.67	-0.17	3.67	12	3.4	-1.12	0.76	6.53	12.6	5.26	9.11	3.23	-7.57	0.25
COc1cccc(-n2cnc3c(N/N=C/c4ccncc4)ncnc32)c1	2.27	-0.93	0.28	2.63	-0.98	1.35	0.89	-0.64	-2.04	-1.4	-1.27	1.41	4.2	-0.19	-3.79	-1.29	-2.3	5.84	-1.85	-0.37
CCS(=O)(=O)c1ccc(OC)c(Nc2ncc(-c3ccccc3Cl)o2)c1	0.91	0.64	3.28	7.68	12.2	2.55	5.3	1.24	1.41	5.31	-0.19	-0.98	0.67	-0.1	-1.53	2.13	1.67	3.2	-6.4	-0.2
Fc1ccc(-c2nc3n(c2-c2ccncc2)CCS3)cc1	4.33	-1.07	-0.89	19.8	67.4	8.81	13.1	1.46	5.36	1.62	3.41	-1.99	-4.38	3.77	4.45	3.17	4.9	-3.93	0.29	-3.68
